Data reported in PubChem BioAssay (NCI).
Compounds without any hit were thinned out: in the full panel of roughly 79,000, 15% have a hit. The source made the active and inactive calls. Cut-off read from the data, not from the text of the source: active = growth inhibition above about 70%; inactive = the rest.

Legend:
[1] = NCI Yeast Anticancer Drug Screen. Data for the mlh1 strain (AID 171);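 note: 0% = growth of vehicle-treated control cultures of the same strain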; details: S. cerevisiae mlh1 strain growth inhibition, stronger effect = higher value
In short: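 Steps: expose the defined-mutant yeast strain to compound; expose a parallel culture to vehicle; measure growth; express compound effect as inhibition relative to the vehicle culture.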

[2] = NCI Yeast Anticancer Drug Screen. Data for the sgs1 strain (AID 173);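 note: 0% = growth of vehicle-only control cultures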; details: S. cerevisiae sgs1 mutant, stronger effect = higher value
In short: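 Treat defined-mutant yeast with compound; measure growth; calculate inhibition relative to vehicle-treated cells.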

[3] = NCI Yeast Anticancer Drug Screen. Data for the mlh1 rad18 strain (AID 175); details: S. cerevisiae mlh1 rad18 strain growth inhibition, stronger effect = higher value
In short: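 Test agents were incubated with a yeast strain of defined genotype (DNA damage repair defect). Inhibition of growth was derived by comparison with vehicle-exposed cultures.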

[4] = NCI Yeast Anticancer Drug Screen. Data for the rad18 strain (AID 177); details: S. cerevisiae rad18 mutant growth inhibition, stronger effect = higher value
In short: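 A genetically defined yeast mutant impaired in DNA damage repair was treated with test compounds, then its growth was measured against cultures receiving vehicle alone.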

[5] = NCI Yeast Anticancer Drug Screen. Data for the rad52 strain (AID 147);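 note: 0% = growth of vehicle-treated control cultures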; details: S. cerevisiae rad52 mutant growth inhibition, stronger effect = higher value
In short: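 Screen used a yeast mutant impaired in DNA repair. After compound exposure, growth was measured. Values reflect inhibition compared with vehicle-treated cells.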

[6] = NCI Yeast Anticancer Drug Screen. Data for the wt1 strain (AID 149);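 note: 0% = growth of vehicle-treated wt1 cultures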; details: S. cerevisiae wt1 strain (SPY 50644) growth inhibition, stronger effect = higher value
In short: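 wt1 yeast, compound-treated; % growth inhibition vs vehicle control.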

[7] = NCI Yeast Anticancer Drug Screen. Data for the rad50EPP+ strain (AID 151);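 note: 0% = growth of vehicle-treated control cultures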; details: S. cerevisiae rad50 mutant strain, stronger effect = higher value
In short: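 Exposing the rad50EPP+ strain to each compound, growth was compared with vehicle-only cultures to give inhibition.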

[8] = NCI Yeast Anticancer Drug Screen. Data for the rad50 strain (AID 155);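 note: 0% = growth of vehicle-only cultures of the same strain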; details: S. cerevisiae rad50 strain growth inhibition, stronger effect = higher value
In short: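 Genetically altered yeast (DNA repair pathway); compound treatment; growth inhibition vs vehicle ctrl.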

[9] = NCI Yeast Anticancer Drug Screen. Data for the mec2-1 strain (AID 157); details: S. cerevisiae mec2-1 strain, stronger effect = higher value
In short: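 Readout is yeast growth inhibition, normalised to vehicle-treated controls, in the mec2-1 strain exposed to compound.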

[10] = NCI Yeast Anticancer Drug Screen. Data for the rad14 strain (AID 159);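 note: 0% = growth of vehicle-treated control cultures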; details: S. cerevisiae rad14 strain growth inhibition, stronger effect = higher value
In short: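 Test compounds were applied to a repair-deficient yeast strain. Its growth was then compared with that of cultures given vehicle alone, and inhibition was expressed relative to those controls.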

[11] = NCI Yeast Anticancer Drug Screen. Data for the sgs1 mgt1 strain (AID 161);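 note: 0% = growth of cultures given vehicle only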; details: S. cerevisiae sgs1 mgt1 strain, stronger effect = higher value
In short: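 Compounds are added to genetically altered yeast, and growth is compared with cultures given vehicle alone to give percent inhibition.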

[12] = NCI Yeast Anticancer Drug Screen. Data for the CLN2oe strain (AID 163);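 note: 0% = growth of vehicle-only control cultures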; details: S. cerevisiae CLN2oe strain, stronger effect = higher value
In short: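 Values reflect how much compound exposure reduced yeast growth, referenced to vehicle-exposed cells. Assay organism is a strain with a defined genetic change affecting cell-cycle control.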

[13] = NCI Yeast Anticancer Drug Screen. Data for the cln2 rad14 strain (AID 165);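 note: 0% = growth equal to vehicle treated cultures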; details: S. cerevisiae cln2 rad14 strain, stronger effect = higher value
In short: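 Relative to vehicle controls, growth inhibition of compound-treated cln2 rad14 yeast was recorded.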

[14] = NCI Yeast Anticancer Drug Screen. Data for the bub3 strain (AID 167); details: S. cerevisiae bub3 mutant strain, stronger effect = higher value
In short: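 Yeast carrying a defined mutation is treated with each compound, and growth is compared with that of vehicle-exposed cells to give inhibition.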

[15] = NCI Yeast Anticancer Drug Screen. Data for the wt2 strain (AID 169);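 note: 0% = growth of vehicle-treated yeast cultures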; details: S. cerevisiae wt2 strain growth inhibition, stronger effect = higher value
In short: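 Values express reduction in yeast growth under compound treatment, referenced to vehicle-treated cells.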

[16] = at 5.0 µM (retest, dose inferred, filed as 0.5)
[17] = at 50.0 µM (retest, dose inferred, filed as 5.0)

Measured: growth inhibition

Cc1cc(O)c(C(C)C)cc1C1(c2cc(C(C)C)c(O)cc2C)OC(=O)c2ccccc21
inactive: [1]; at 1.2 µM 5% | [1]; at 3.7 µM 3% | [1]; at 11.0 µM 3% | [1]; at 33.0 µM -24% | [1]; at 100.0 µM 31% | [2]; at 1.2 µM 2% | [2]; at 3.7 µM 4% | [2]; at 11.0 µM 5% | [2]; at 33.0 µM 2% | [2]; at 100.0 µM 48% | [3]; [16] 9% | [4]; at 1.2 µM 10% | [4]; at 3.7 µM 4% | [4]; at 11.0 µM -2% | [4]; at 33.0 µM 3% | [4]; at 100.0 µM 32%
active: [3]; [17] 98% | [3]; at 50.0 µM 91.6%

CCCC(=O)Oc1ccc(/C=N/NC(N)=S)nc1
inactive: [5]; at 1.2 µM 5% | [5]; at 3.7 µM -9% | [5]; at 11.0 µM -1% | [5]; at 33.0 µM 8% | [5]; at 100.0 µM 4% | [6]; at 1.2 µM 1% | [6]; at 3.7 µM -19% | [6]; at 11.0 µM 1% | [6]; at 33.0 µM -19% | [6]; at 100.0 µM -24% | [7]; at 1.2 µM -3% | [7]; at 3.7 µM 7% | [7]; at 11.0 µM 0% | [7]; at 33.0 µM -11% | [7]; at 100.0 µM -9% | [8]; at 1.2 µM -9% | [8]; at 3.7 µM -16% | [8]; [16] -3% | [8]; at 11.0 µM -17% | [8]; at 33.0 µM -7% | [8]; [17] 14% | [8]; at 50.0 µM 15% | [8]; at 100.0 µM 4% | [9]; at 1.2 µM -3% | [9]; at 3.7 µM -2% | [9]; [16] -2% | [9]; at 11.0 µM -4% | [9]; at 33.0 µM -2% | [9]; at 100.0 µM 42% | [10]; at 1.2 µM 2% | [10]; at 3.7 µM 2% | [10]; at 11.0 µM -17% | [10]; at 33.0 µM -19% | [10]; at 100.0 µM -21% | [11]; [16] -1% | [11]; [17] 25% | [11]; at 50.0 µM 28.4% | [12]; at 1.2 µM -5% | [12]; at 3.7 µM -7% | [12]; at 11.0 µM -11% | [12]; at 33.0 µM -6% | [12]; at 100.0 µM -8% | [13]; [16] -3% | [13]; [17] 33% | [13]; at 50.0 µM 11.3% | [14]; at 1.2 µM -5% | [14]; at 3.7 µM -6% | [14]; [16] -4% | [14]; at 11.0 µM -9% | [14]; at 33.0 µM -20% | [14]; [17] -14% | [14]; at 50.0 µM 0.95% | [14]; at 100.0 µM -21% | [15]; at 1.2 µM -13% | [15]; at 3.7 µM -5% | [15]; at 11.0 µM -6% | [15]; at 33.0 µM 6% | [15]; at 100.0 µM 10% | [1]; at 1.2 µM -9% | [1]; at 3.7 µM -6% | [1]; at 11.0 µM -8% | [1]; at 33.0 µM -9% | [1]; at 100.0 µM -14% | [2]; at 1.2 µM -10% | [2]; at 3.7 µM -5% | [2]; at 11.0 µM -2% | [2]; at 33.0 µM -9% | [2]; at 100.0 µM -1% | [3]; [16] -4% | [3]; [17] 26% | [3]; at 50.0 µM 19.1% | [4]; at 1.2 µM -7% | [4]; at 3.7 µM 2% | [4]; at 11.0 µM -2% | [4]; at 33.0 µM -8% | [4]; at 100.0 µM -10%
active: [9]; [17] 89% | [9]; at 50.0 µM 75.2%

CN(C)c1ccc(N=Nc2ccncc2)cc1
inactive: [5]; at 1.2 µM 1% | [5]; at 3.7 µM 1% | [5]; at 11.0 µM 15% | [5]; at 33.0 µM 33% | [6]; at 1.2 µM -7% | [6]; at 3.7 µM -3% | [6]; at 11.0 µM -1% | [6]; at 33.0 µM -1% | [6]; at 100.0 µM 40% | [7]; at 1.2 µM 3% | [7]; at 3.7 µM 12% | [7]; at 11.0 µM 64% | [8]; at 1.2 µM 8% | [8]; at 3.7 µM 11% | [8]; [16] -86% | [8]; at 11.0 µM 31% | [8]; at 33.0 µM 55% | [8]; [17] 27% | [9]; at 1.2 µM -2% | [9]; at 3.7 µM 7% | [9]; [16] -41% | [9]; at 11.0 µM 19% | [9]; at 33.0 µM 18% | [9]; [17] -3% | [9]; at 50.0 µM 53.1% | [9]; at 100.0 µM 67% | [10]; at 1.2 µM 9% | [10]; at 3.7 µM 31% | [10]; at 11.0 µM 51% | [10]; at 33.0 µM 47% | [10]; at 100.0 µM 52% | [11]; [16] -19% | [11]; [17] 32% | [12]; at 1.2 µM 13% | [12]; at 3.7 µM 22% | [12]; at 11.0 µM 37% | [12]; at 33.0 µM 38% | [12]; at 100.0 µM 36% | [13]; [16] -36% | [13]; [17] 2% | [13]; at 50.0 µM 37.1% | [14]; at 1.2 µM 4% | [14]; at 3.7 µM 22% | [14]; [16] -13% | [14]; at 11.0 µM 60% | [15]; at 1.2 µM 3% | [15]; at 3.7 µM 7% | [15]; at 11.0 µM 22% | [15]; at 33.0 µM 23% | [15]; at 100.0 µM 20% | [1]; at 1.2 µM 7% | [1]; at 3.7 µM 11% | [1]; at 11.0 µM 29% | [1]; at 33.0 µM 42% | [1]; at 100.0 µM 47% | [2]; at 1.2 µM 15% | [2]; at 3.7 µM 41% | [2]; at 11.0 µM 63% | [2]; at 33.0 µM 67% | [2]; at 100.0 µM 68% | [3]; [16] -82% | [3]; [17] 4% | [3]; at 50.0 µM 67.7%
active: [5]; at 100.0 µM 71% | [7]; at 33.0 µM 87% | [7]; at 100.0 µM 82% | [8]; at 50.0 µM 82.3% | [8]; at 100.0 µM 77% | [11]; at 50.0 µM 70.6% | [14]; at 33.0 µM 78% | [14]; [17] 73% | [14]; at 50.0 µM 86.5% | [14]; at 100.0 µM 86%
